Measured values reported in PubChem BioAssay AID2551 (National Center for Advancing Translational Sciences (NCATS), 2010).
The whole screen tested about 310,000 compounds, of which about 17,000 (5.5%) were called active. Not shown: some 11% with an inconclusive outcome. The call rests on the fitted dose curve; in most records, active means well fitted inhibition curve with a large enough effect; inconclusive means small, poorly fitted or top-dose-only effect, or effect the other way; inactive means no such curve, though single readings can be large or run the other way. Many of the other results were omitted from the sample, so actives are more common in it than they were.
Further: nearly all actives have a fitted effect of over 60% in size.
On the % scale 0 is the no-effect control and ±100 the full control effect; potency means the concentration at half of the fitted maximal effect.

The compounds below were run against Nuclear receptor ROR-gamma (Mus musculus) (UniProt P51450) (assay: qHTS for inhibitors of ROR gamma transcriptional activity). Conditions: Drosophila S2 Gal4-RORgamma UAS-luciferase reporter, 20 h; series mostly up to 53.6 µM; activity change, negative = inhibition: at the top concentration.
Nuclear receptor ROR-gamma (Mus musculus), sequence (P51450 whole entry, looked up, the tested form may be a part): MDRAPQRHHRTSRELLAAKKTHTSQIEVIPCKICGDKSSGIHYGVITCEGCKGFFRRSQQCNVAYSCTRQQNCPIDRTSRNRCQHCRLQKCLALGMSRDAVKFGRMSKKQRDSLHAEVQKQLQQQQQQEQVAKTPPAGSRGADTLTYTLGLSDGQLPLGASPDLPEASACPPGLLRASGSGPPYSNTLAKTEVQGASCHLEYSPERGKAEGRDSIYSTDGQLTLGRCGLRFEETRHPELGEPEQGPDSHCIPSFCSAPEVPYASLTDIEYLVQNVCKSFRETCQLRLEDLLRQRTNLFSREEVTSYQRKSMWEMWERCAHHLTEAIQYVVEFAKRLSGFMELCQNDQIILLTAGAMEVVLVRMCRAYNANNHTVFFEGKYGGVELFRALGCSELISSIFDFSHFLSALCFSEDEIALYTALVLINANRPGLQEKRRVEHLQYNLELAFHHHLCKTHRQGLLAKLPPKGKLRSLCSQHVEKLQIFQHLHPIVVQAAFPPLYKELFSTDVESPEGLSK
Outline: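 Stable Schneider cell line, Gal4 DNA-binding domain fused to ROR gamma, UAS-luciferase. Cmpd 1 hr RT → CuSO4 700 uM final → 20 hr RT → luciferase reagent 10 min → luminescence.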
In the case of CCOCCCN(C)C1CCN(C(=O)c2oc3ccccc3c2NC(=O)COc2cccc(C)c2)CC1, the “activity change, negative = inhibition” value is reported as -0.451% (inactive).
In the case of Cc1cccc(NS(=O)(=O)c2ccc(C(=O)NCC(C)(C)N3CCOCC3)cc2)c1C, the “activity change, negative = inhibition” value is reported as 35.2% (inactive).
In the case of c1ccc(-n2nnnc2-c2cccnc2)cc1, the “activity change, negative = inhibition” value is reported as 3.95% (inactive).
Cc1ccc(N=C2NC(=O)/C(=C/C=C/c3ccco3)S2)cc1C was tested, and the “activity change, negative = inhibition” value was -26.3% (inactive).
With Cc1cccc(N=C2NC(=O)/C(=C/c3cn(C)c4ccccc34)S2)c1 the Potency was 12600 nM (active).
CCn1c(SCC(=O)NCC2CCCO2)nc2cc(S(=O)(=O)N3CCCCC3)ccc21 (stereo not given) was tested, and the “activity change, negative = inhibition” value was 29.2% (inactive).
For COc1ccc(S(=O)(=O)N2CCOCC2)cc1C(=O)NC1CCCCC1, the “activity change, negative = inhibition” value was 13.7% (inactive).
In the case of O=C(Nc1ccccc1)OCc1cc(-c2ccc(Cl)cc2)on1, the “activity change, negative = inhibition” value is reported as 0.919% (inactive).
With Oc1cccc(/C=N/Nc2ccc(Cl)nn2)c1O the Potency was 1410 nM (active).
COC(=O)c1ccc(CSc2ccccc2C)o1 was tested, and the “activity change, negative = inhibition” value was 23.7% (inactive).
COc1ccc(C(=O)Nc2cc(C)c(NC(=O)c3ccccc3OC)cn2)cc1 was tested, and the “activity change, negative = inhibition” value was -27.9% (inactive).
COc1ccc(C(=O)CCC(=O)Nc2ccc(Cl)cc2)cc1 was tested, and the “activity change, negative = inhibition” value was 37% (inactive).
For CCn1c(Cc2ccc(OC)cc2)nnc1SCC(=O)Nc1ccc(N2CCOCC2)cc1, the “activity change, negative = inhibition” value was 26.9% (inactive).
With CN(C(=O)CC1C(=O)NCCN1Cc1ccc(F)cc1Cl)C1CCCCC1 (stereo not given) the Potency was 11200 nM (active).
CCn1c(NC(=O)c2nn(C)cc2Br)nc2ccccc21 was tested, and the Potency was 2510 nM (active).
With COc1ccccc1OC(C)C(=O)Nc1ccc(S(=O)(=O)Nc2nccs2)cc1 (stereo not given) the “activity change, negative = inhibition” value was 18.7% (inactive).
For CC(NC(=S)Nc1ccc(OC(F)F)cc1)c1ccc(F)cc1 (stereo not given), the Potency was 3160 nM (active).
In the case of CC(=O)C1=C(O)C(=O)N(c2ccc(Br)cc2)C1c1ccc([N+](=O)[O-])cc1 (stereo not given), the “activity change, negative = inhibition” value is reported as -3.44% (inactive).
NC(=O)c1ccc(NC(=O)COC(=O)C(Cc2ccccc2)NC(=O)c2ccccc2)cc1 (stereo not given) was tested, and the “activity change, negative = inhibition” value was -24.2% (inactive).
COc1ccc(NC(=O)c2cc([N+](=O)[O-])ccc2NC(=O)CNC2CCCCC2C)c(OC)c1 (stereo not given) was tested, and the “activity change, negative = inhibition” value was 5.91% (inactive).
For NS(=O)(=O)c1ccc(NC(=S)Nc2ccc(Br)c(Cl)c2)cc1, the “activity change, negative = inhibition” value was -26.3% (inactive).
With Cc1ccc(C(=O)N/C(=C\c2cn(C)c3ccccc23)C(=O)N2CCN(C)CC2)cc1 the “activity change, negative = inhibition” value was 3.55% (inactive).
In the case of CCOC(=O)c1c(-c2ccccc2)oc2ccc(OCC(N)=O)cc12, the “activity change, negative = inhibition” value is reported as 61.5% (inactive).
With Cc1ccc(S(=O)(=O)N(CC(=O)Nc2cccnc2)c2ccc(Br)cc2)cc1 the “activity change, negative = inhibition” value was 44.3% (inactive).
For CC1(C)Cc2nc3sc4c(SCC(=O)NC(c5ccccc5)c5ccccc5)ncnc4c3cc2CO1, the “activity change, negative = inhibition” value was 35.8% (inactive).
Cc1ccc(/C=N/NC(=O)c2cc3ccccc3cc2O)o1 was tested, and the Potency was 1410 nM (active).
Cc1ccc(Nc2nc(-c3sc(NC(=O)c4ccccc4)nc3C)cs2)cc1 was tested, and the “activity change, negative = inhibition” value was -23.5% (inactive).
O=C(Cc1ccc2c(c1)CCCC2)Nc1ccccc1Cl was tested, and the “activity change, negative = inhibition” value was 8.31% (inactive).
In the case of COc1ccc(NC(=O)c2cccc3c2C(=O)N(CC2CCCO2)C3)cc1OC (stereo not given), the “activity change, negative = inhibition” value is reported as -8.76% (inactive).
Cc1ccc(N2C(=O)S/C(=C/c3cn(C)c4ccccc34)C2=O)cc1 was tested, and the “activity change, negative = inhibition” value was 20.9% (inactive).
